Data as given in PubChem BioAssay AID1850 (Southern Research Specialized Biocontainment Screening …, 2009).
Out of some 310,000 compounds screened, about 1,000 (0.32%) were called active. How the calls were made is not given here. Not all results are given here. Results with a measured potency or affinity are listed apart.

Assay: Inhibition of PhoP regulon, Salmonella typhi GFP reporter cells, confirmation, 4 h (AID 1850);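 further: 0% = induced wells with vehicle and 100% = uninduced wells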
Conditions: Salmonella Typhi PhoP-promoter GFP reporter, fluorescence, at 50 µM, active compounds read high

Q: Which inhibition does the source give for `Cc1ccc(NC(=O)c2ccc3snnc3c2)cc1` here?
A: -2.31% (inactive)

Q: Which inhibition does the source give for `COc1ccccc1N1CCN(C(=O)CN2C(=O)c3ccccc3S2(=O)=O)CC1` here?
A: -8.97% (inactive)

Q: For `Cc1cc(Nc2ccccc2)nc2cc(O)ccc12`, which inhibition is on record?
A: 11.4% (inactive)

Q: With `Cc1cccc(NC(=S)N(C)C)c1C` as the compound, how does the inhibition read?
A: 17.9% (inactive)

Q: For `Cc1cccc(Nc2nc3ccccc3s2)c1C`, which inhibition is on record?
A: -1.36% (inactive)

Q: For `Cc1cc(Nc2ccccc2O)c2ccccc2n1`, which inhibition is on record?
A: 6.66% (inactive)

Q: Which inhibition does the source give for `O=C(CSC1=NNC(c2ccccn2)S1)Nc1ccc(C(F)(F)F)cc1` (stereo not given) here?
A: 3.27% (inactive)

Q: With `Cc1cc(C)c2cc(C(=O)N3CCC(C(=O)c4ccc(F)cc4)CC3)[nH]c2c1` as the compound, how does the inhibition read?
A: 2.06% (inactive)

Q: With `O=C1c2ccccc2NC(c2ccccc2O)N1O` (stereo not given) as the compound, how does the inhibition read?
A: -4.51% (inactive)

Q: With `N/C(=N\N=C/c1ccc(Br)cc1)N/N=C\c1ccc(Br)cc1` as the compound, how does the inhibition read?
A: -6.33% (inactive)

Q: Which inhibition does the source give for `O=C(N/N=C\c1ccc(F)cc1)c1ccc(F)cc1` here?
A: 23.4% (inactive)

Q: Which inhibition does the source give for `CC(=O)Nc1ccc2c(c1)nc1n2CCSC1` here?
A: 11.9% (inactive)

Q: Which inhibition does the source give for `Cc1cc(/C=C2\C(=O)NC(=O)N(c3ccc(Cl)cc3)C2=O)c(C)n1-c1cccc(C(=O)O)c1` here?
A: -15.1% (inactive)

Q: Which inhibition does the source give for `Cc1ccc(/C=N/NC(=O)c2nnn(-c3nonc3N)c2CN(C)c2ccccc2)s1` here?
A: 0.97% (inactive)

Q: With `Oc1ccccc1N=N/C(=N/Nc1ccccc1O)c1ccccc1` as the compound, how does the inhibition read?
A: -5.08% (inactive)

Q: With `C/C(N=Nc1nc2ccccc2s1)=N\Nc1ccccc1O` as the compound, how does the inhibition read?
A: 16.1% (inactive)

Q: Which inhibition does the source give for `O=C(Cn1nc(C(F)F)cc1C(F)F)NNC(=S)Nc1ccc(F)cc1` here?
A: -9.87% (inactive)

Q: For `O=C(Cn1nc(C(F)F)cc1C(F)F)NNC(=S)Nc1ccc(Cl)cc1`, which inhibition is on record?
A: 8.04% (inactive)

Q: Which inhibition does the source give for `COC1(OC)N=C(N)C2(C#N)C(c3ccccc3)NC(C)=CC12C#N` (stereo not given) here?
A: 22.3% (inactive)

Q: For `CC(Oc1ccc(Br)cc1)C(=O)N(C)CC(=O)Nc1ccc(N2CCOCC2)cc1` (stereo not given), which inhibition is on record?
A: -2.3% (inactive)

Q: With `Cc1cc(N2CCN(c3ccccc3)CC2)nc(NCc2ccccc2)n1` as the compound, how does the inhibition read?
A: -4.52% (inactive)

Q: With `Cc1cc(N2CCCCC2)nc(NCc2ccccc2)n1` as the compound, how does the inhibition read?
A: 5.84% (inactive)

Q: For `Cc1cc(Nc2cccc(F)c2)nc(NCc2ccccc2)n1`, which inhibition is on record?
A: -0.63% (inactive)

Q: For `CCCCNc1cc(C)nc(NCc2ccccc2)n1`, which inhibition is on record?
A: 15.8% (inactive)

Q: Which inhibition does the source give for `Cc1cc(N/N=C/c2ccccc2)nc(NCc2ccccc2)n1` here?
A: -6.44% (inactive)

Q: Which inhibition does the source give for `Cc1cc(Nc2ccccc2)nc(NCc2ccccc2)n1` here?
A: -0.96% (inactive)

Q: Which inhibition does the source give for `Cc1cc(OC2CCCCC2)nc(NCc2ccccc2)n1` here?
A: -3.41% (inactive)

Q: With `Cc1ccc(/C=N/Nc2cc(C)nc(NCc3ccccc3)n2)cc1` as the compound, how does the inhibition read?
A: 8.63% (inactive)

Q: For `CCOc1ccc(S(=O)(=O)Nc2ccccc2C(=O)NCc2ccco2)cc1`, which inhibition is on record?
A: -4.17% (inactive)

Q: For `CCOCCCNC(=O)c1ccc(N(C)S(=O)(=O)c2ccc(OC)cc2)cc1`, which inhibition is on record?
A: -7.69% (inactive)

Q: For `CCCCCC(O)CCC(=O)NNC1=CC(=O)CC(C)(C)C1` (stereo not given), which inhibition is on record?
A: 5.33% (inactive)

Q: For `CC(=O)NCCCC(=O)NN1C(=S)N(Cc2ccccc2)C(=O)C1CC(=O)Nc1cccc(C)c1` (stereo not given), which inhibition is on record?
A: -3.38% (inactive)

Q: Which inhibition does the source give for `COc1ccc(CCNC(=O)c2ccc(OCC(=O)N3CCOCC3)c(OC)c2)cc1OC` here?
A: 2.3% (inactive)

Q: Which inhibition does the source give for `O=C(NC(=S)Nc1ccc(S(=O)(=O)Nc2nccs2)cc1)c1cccc(F)c1` here?
A: 9.55% (inactive)

Q: Which inhibition does the source give for `O=C(Nc1cc(Br)c(O)c(Br)c1)c1cccc(NC(=O)c2ccco2)c1` here?
A: -5.68% (inactive)

Q: For `O=C(Nc1cccc(N=Cc2cc(Br)cc(Br)c2O)c1)c1ccco1`, which inhibition is on record?
A: 18.1% (inactive)

Q: Which inhibition does the source give for `O=C(Nc1cccnc1)c1ccc(Br)c(S(=O)(=O)N2CCCC2)c1` here?
A: 1.47% (inactive)

Q: With `O=C(Nc1nnc(-c2ccccn2)o1)c1ccc(Br)cc1` as the compound, how does the inhibition read?
A: -1.87% (inactive)

Q: Which inhibition does the source give for `O=C(Nc1nnc(-c2ccccn2)o1)c1cccc(Br)c1` here?
A: 3.24% (inactive)

Q: For `Cc1cccc(C(=O)Nc2nnc(-c3ccco3)o2)c1`, which inhibition is on record?
A: -1.28% (inactive)

Q: With `O=C(Nc1nnc(-c2ccco2)o1)c1ccc(Cl)cc1` as the compound, how does the inhibition read?
A: 0.38% (inactive)

Q: Which inhibition does the source give for `Cc1cccc(CC(=O)N2CCC(n3nccc3NC(=O)C3CC3)CC2)c1` here?
A: -7.5% (inactive)

Q: With `O=C(NCc1ccccc1)c1nc(-c2cccs2)no1` as the compound, how does the inhibition read?
A: -1.19% (inactive)

Q: With `CN(Cc1ccon1)C(=O)C1CCC(=O)N(Cc2ccc(Cl)cc2)C1` (stereo not given) as the compound, how does the inhibition read?
A: -14.1% (inactive)

Q: Which inhibition does the source give for `Cc1cc(C(=O)CC#N)c(C)n1-c1ccc(OC(F)F)cc1` here?
A: -0.727% (inactive)

Q: For `O=C(C[n+]1ccc2ccccc2c1)c1cccc2ccccc12`, which inhibition is on record?
A: -0.15% (inactive)

Q: For `Cc1ccc(S(=O)(=O)NNC(=O)c2sc(=S)n(C)c2C)cc1`, which inhibition is on record?
A: -24.1% (inactive)

Q: With `Cc1ccc(N2C(=O)C3C4C=CC(CNC(=S)N5CCN(c6ccccn6)CC5)(O4)C3C2=O)cc1` (stereo not given) as the compound, how does the inhibition read?
A: 5.6% (inactive)

Q: With `COc1ccc(/C=N\NC(=O)c2cccc(F)c2)cc1COc1ccccc1` as the compound, how does the inhibition read?
A: -7.03% (inactive)

Q: For `C[C@H]1[C@H](NC(=O)C(=NOC(C)(C)C(=O)O)c2csc(N)n2)C(=O)N1S(=O)(=O)O`, which inhibition is on record?
A: 1.3% (inactive)

Q: Which inhibition does the source give for `C=CC1=C(C(=O)O)N2C(=O)C(NC(=O)Cc3ccccc3)C2SC1` (stereo not given) here?
A: -5.97% (inactive)

Q: Which inhibition does the source give for `CC1=C(C(=O)O)N2C(=O)C(NC(=O)c3ccn(C)n3)C2SC1` (stereo not given) here?
A: 7.91% (inactive)

Q: With `CC1=C(C(=O)O)N2C(=O)C(NC(=O)CCCC(=O)O)C2SC1` (stereo not given) as the compound, how does the inhibition read?
A: 10.9% (inactive)

Q: Which inhibition does the source give for `O=C(O)C[C@H]1c2ccccc2S(=O)(=O)N1c1ccccc1` here?
A: -12.5% (inactive)

Q: Which inhibition does the source give for `Cc1nn(Cc2noc(C(=O)NCc3ccc(F)cc3)n2)c(C)c1Br` here?
A: 5.51% (inactive)

Q: For `O=C(CCc1nnc(Cc2cccc(C(F)(F)F)c2)o1)NC1CC1`, which inhibition is on record?
A: 2.17% (inactive)

Q: Which inhibition does the source give for `COc1ccc(N(CC(=O)Nc2ccccc2C(=O)NCCc2ccccc2)S(C)(=O)=O)cc1OC` here?
A: -12.9% (inactive)

Q: With `CC(=O)Nc1ccc(S(=O)(=O)Oc2ccccc2N2C(=O)C3C4CCC(C4)C3C2=O)cc1` (stereo not given) as the compound, how does the inhibition read?
A: 1.86% (inactive)

Q: For `COc1ccc(N(CC(=O)NC2CC3CCC2C3)S(=O)(=O)c2ccc(C)cc2)cc1` (stereo not given), which inhibition is on record?
A: -6.68% (inactive)

Q: For `CN(C)CCCNc1ccc(-c2n[nH]c(=O)c3ccccc23)cc1[N+](=O)[O-]`, which inhibition is on record?
A: -4.76% (inactive)
